Several values for one entry are separate records, joined by “and”; a condition that tells them apart may be missing. Identical values can stand only once. Among all 5,500 compounds or so, about 2,000 (36%) were called active. Not shown: some 18% with an inconclusive outcome. Rule as the data show it: active = normalized growth mostly below about 0.91 (no sharp cut-off); inconclusive = no clear call, values can overlap the other calls; inactive = mostly above about 0.92. This is one part of the list.
Assay: chemical genetic growth profiling, strain panel (AID 1159580);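 also: tested at 20 µM; growth read once vehicle control cultures reached saturation at 30 °C; 1 = growth at the plate median or of vehicle wells; lower values mean less growth of the strain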
Conditions: growth OD

Measured: normalized growth

O[C@H]1[C@H](O)[C@@H](O)C2OC[C@H]1O2
inactive: S. cerevisiae deletion strains, locus YAL013W, strain DEP1, stronger effect = lower value 1 | S. cerevisiae deletion strains, locus YBR021W, strain FUR4, stronger effect = lower value 1.03 | S. cerevisiae deletion strains, locus YBR229C, strain ROT2, stronger effect = lower value 0.961 | S. cerevisiae deletion strains, locus YCL029C, strain bik1, stronger effect = lower value 0.986 | S. cerevisiae deletion strains, locus YDL035C, strain GPR1, stronger effect = lower value 0.986 | S. cerevisiae deletion strains, locus YDL074C, strain BRE1, stronger effect = lower value 0.929 | S. cerevisiae deletion strains, locus YDL101C, strain DUN1, stronger effect = lower value 0.943 | S. cerevisiae deletion strains, locus YDL134C, strain PPH21, stronger effect = lower value 0.99 | S. cerevisiae deletion strains, locus YDL192W, strain arf1, stronger effect = lower value 0.986 | S. cerevisiae deletion strains, locus YDR101C, strain arx1, stronger effect = lower value 0.994 | S. cerevisiae deletion strains, locus YDR150W, strain NUM1, stronger effect = lower value 0.992 | S. cerevisiae deletion strains, locus YDR162C, strain NBP2, stronger effect = lower value 0.918 | S. cerevisiae deletion strains, locus YDR318W, strain mcm21, stronger effect = lower value 0.998 | S. cerevisiae deletion strains, locus YDR388W, stronger effect = lower value 0.992 | S. cerevisiae deletion strains, locus YDR502C, strain sam2, stronger effect = lower value 0.983 | S. cerevisiae deletion strains, locus YEL061C, strain CIN8, stronger effect = lower value 0.986 | S. cerevisiae deletion strains, locus YER110C, stronger effect = lower value 0.983 | S. cerevisiae deletion strains, locus YER155C, strain BEM2, stronger effect = lower value 0.988 | S. cerevisiae deletion strains, locus YER167W, strain BCK2, stronger effect = lower value 1 | S. cerevisiae deletion strains, locus YGL078C, strain dbp3, stronger effect = lower value 0.987 | S. cerevisiae deletion strains, locus YGL086W, strain mad1, stronger effect = lower value 1 | S. cerevisiae deletion strains, locus YGL248W, strain PDE1, stronger effect = lower value 0.975 | S. cerevisiae deletion strains, locus YGR078C, strain PAC10, stronger effect = lower value 0.951 | S. cerevisiae deletion strains, locus YGR135W, strain pre9, stronger effect = lower value 0.982 | S. cerevisiae deletion strains, locus YGR229C, strain SMI1, stronger effect = lower value 0.975 | S. cerevisiae deletion strains, locus YGR252W, strain gcn5, stronger effect = lower value 1 | S. cerevisiae deletion strains, locus YHR030C, strain SLT2, stronger effect = lower value 1 and 0.967 | S. cerevisiae deletion strains, locus YHR079C, strain IRE1 (second series), stronger effect = lower value 0.999 | S. cerevisiae deletion strains, locus YHR079C, strain IRE1, stronger effect = lower value 0.967 | S. cerevisiae deletion strains, locus YHR094C, strain hxt1, stronger effect = lower value 1 | S. cerevisiae deletion strains, locus YHR129C, strain ARP1, stronger effect = lower value 0.993 | S. cerevisiae deletion strains, locus YHR200W, strain rpn10, stronger effect = lower value 0.992 | S. cerevisiae deletion strains, locus YIL066C, strain RNR3, stronger effect = lower value 0.98 | S. cerevisiae deletion strains, locus YIL073C, strain SPO22, stronger effect = lower value 1.01 | S. cerevisiae deletion strains, locus YIL125W, strain kgd1, stronger effect = lower value 0.988 | S. cerevisiae deletion strains, locus YIR030C, strain dcg1, stronger effect = lower value 0.983 | S. cerevisiae deletion strains, locus YJL095W, strain BCK1, stronger effect = lower value 0.98 and 0.977 | S. cerevisiae deletion strains, locus YJL134W, strain LCB3, stronger effect = lower value 0.984 | S. cerevisiae deletion strains, locus YJL168C, strain set2, stronger effect = lower value 0.982 | S. cerevisiae deletion strains, locus YJL187C, strain SWE1 (second series), stronger effect = lower value 0.972 | S. cerevisiae deletion strains, locus YJR043C, strain POL32, stronger effect = lower value 0.999 | S. cerevisiae deletion strains, locus YJR066W, strain TOR1, stronger effect = lower value 0.919 | S. cerevisiae deletion strains, locus YJR075W, strain HOC1, stronger effect = lower value 0.936 | S. cerevisiae deletion strains, locus YKL009W, strain mrt4, stronger effect = lower value 0.977 | S. cerevisiae deletion strains, locus YKL068W, stronger effect = lower value 0.982 | S. cerevisiae deletion strains, locus YKL085W, strain MDH1 (second series), stronger effect = lower value 1.02 | S. cerevisiae deletion strains, locus YKL085W, strain MDH1, stronger effect = lower value 1.02 | S. cerevisiae deletion strains, locus YKL190W, strain CNB1, stronger effect = lower value 0.98 | S. cerevisiae deletion strains, locus YKR001C, strain vps1, stronger effect = lower value 0.998 | S. cerevisiae deletion strains, locus YLR039C, strain RIC1, stronger effect = lower value 0.968 | S. cerevisiae deletion strains, locus YLR058C, strain SHM2, stronger effect = lower value 0.972 | S. cerevisiae deletion strains, locus YLR102C, strain apc9, stronger effect = lower value 0.984 | S. cerevisiae deletion strains, locus YLR113W, strain HOG1, stronger effect = lower value 0.999 | S. cerevisiae deletion strains, locus YLR262C, strain YPT6, stronger effect = lower value 0.935 | S. cerevisiae deletion strains, locus YLR268W, strain sec22, stronger effect = lower value 0.963 | S. cerevisiae deletion strains, locus YLR330W, strain CHS5, stronger effect = lower value 0.988 | S. cerevisiae deletion strains, locus YLR342W, strain FKS1 (second series), stronger effect = lower value 1.04 | S. cerevisiae deletion strains, locus YLR371W, strain rom2, stronger effect = lower value 0.938 | S. cerevisiae deletion strains, locus YLR418C, strain cdc73, stronger effect = lower value 0.961 | S. cerevisiae deletion strains, locus YML016C, strain PPZ1, stronger effect = lower value 0.983 | S. cerevisiae deletion strains, locus YML032C, strain rad52, stronger effect = lower value 1 | S. cerevisiae deletion strains, locus YML124C, strain tub3, stronger effect = lower value 0.992 | S. cerevisiae deletion strains, locus YMR078C, strain ctf18, stronger effect = lower value 0.987 | S. cerevisiae deletion strains, locus YMR223W, strain ubp8, stronger effect = lower value 1.01 | S. cerevisiae deletion strains, locus YMR263W, strain SAP30, stronger effect = lower value 0.94 | S. cerevisiae deletion strains, locus YMR307W, strain GAS1, stronger effect = lower value 1.04 | S. cerevisiae deletion strains, locus YNL067W, strain RPL9B, stronger effect = lower value 0.951 | S. cerevisiae deletion strains, locus YNL128W, strain TEP1, stronger effect = lower value 0.926 | S. cerevisiae deletion strains, locus YNL153C, strain GIM3, stronger effect = lower value 0.97 | S. cerevisiae deletion strains, locus YNL183C, strain NPR1, stronger effect = lower value 0.905 | S. cerevisiae deletion strains, locus YNL233W, strain BNI4, stronger effect = lower value 0.978 | S. cerevisiae deletion strains, locus YNL250W, strain rad50, stronger effect = lower value 0.992 | S. cerevisiae deletion strains, locus YNL271C, strain bni1, stronger effect = lower value 0.984 | S. cerevisiae deletion strains, locus YNL298W, strain CLA4, stronger effect = lower value 1 | S. cerevisiae deletion strains, locus YNL307C, strain MCK1, stronger effect = lower value 1 | S. cerevisiae deletion strains, locus YNL322C, strain KRE1, stronger effect = lower value 0.967 | S. cerevisiae deletion strains, locus YNR052C, strain pop2, stronger effect = lower value 0.978 | S. cerevisiae deletion strains, locus YOL006C, strain TOP1, stronger effect = lower value 0.935 | S. cerevisiae deletion strains, locus YOL012C, strain htz1 0.683 | S. cerevisiae deletion strains, locus YOL147C, strain pex11, stronger effect = lower value 0.997 | S. cerevisiae deletion strains, locus YOR061W, strain CKA2, stronger effect = lower value 0.952 | S. cerevisiae deletion strains, locus YOR069W, strain VPS5, stronger effect = lower value 0.99 | S. cerevisiae deletion strains, locus YOR136W, strain idh2, stronger effect = lower value 0.99 | S. cerevisiae deletion strains, locus YOR144C, strain elg1, stronger effect = lower value 0.983 | S. cerevisiae deletion strains, locus YOR184W, strain ser1, stronger effect = lower value 1.01 | S. cerevisiae deletion strains, locus YOR231W, strain MKK1, stronger effect = lower value 0.98 | S. cerevisiae deletion strains, locus YOR316C, strain cot1, stronger effect = lower value 0.977 | S. cerevisiae deletion strains, locus YPL055C, strain LGE1, stronger effect = lower value 0.931 | S. cerevisiae deletion strains, locus YPL241C, strain CIN2, stronger effect = lower value 0.983 | S. cerevisiae deletion strains, locus YPL256C, strain CLN2, stronger effect = lower value 0.972 | S. cerevisiae deletion strains, locus YPR119W, strain clb2, stronger effect = lower value 0.992 | S. cerevisiae deletion strains, locus YPR141C, strain kar3, stronger effect = lower value 0.969 | S. cerevisiae deletion strains, locus YPR163C, strain tif3, stronger effect = lower value 0.995 | S. cerevisiae deletion strains, locus YPR167C, strain met16, stronger effect = lower value 0.972 | S. cerevisiae deletion strains, strain wtn01, stronger effect = lower value 0.943 | S. cerevisiae strains, strain wild type, stronger effect = lower value 1.01
active: S. cerevisiae deletion strains, locus YDL185W, strain tfp1, stronger effect = lower value 0.901

— PubChem BioAssay AID1159580 (chemical genetic matrix, 2015)
